Source: PubChem
D2 ag-1 – agonists of human D2 dopamine receptor (beta-arrestin) | AID 624465 | 0.084% of 360,000 active | activation, % (no concentration beside the values) | DiscoveRx PathHunter D2 beta-arrestin, luminescence, 90 min; 100% = 57 uM dopamine signal; in the data active = activation above about 40%; inconclusive = between about 15% and that limit
Target sequence (P14416 whole entry, looked up): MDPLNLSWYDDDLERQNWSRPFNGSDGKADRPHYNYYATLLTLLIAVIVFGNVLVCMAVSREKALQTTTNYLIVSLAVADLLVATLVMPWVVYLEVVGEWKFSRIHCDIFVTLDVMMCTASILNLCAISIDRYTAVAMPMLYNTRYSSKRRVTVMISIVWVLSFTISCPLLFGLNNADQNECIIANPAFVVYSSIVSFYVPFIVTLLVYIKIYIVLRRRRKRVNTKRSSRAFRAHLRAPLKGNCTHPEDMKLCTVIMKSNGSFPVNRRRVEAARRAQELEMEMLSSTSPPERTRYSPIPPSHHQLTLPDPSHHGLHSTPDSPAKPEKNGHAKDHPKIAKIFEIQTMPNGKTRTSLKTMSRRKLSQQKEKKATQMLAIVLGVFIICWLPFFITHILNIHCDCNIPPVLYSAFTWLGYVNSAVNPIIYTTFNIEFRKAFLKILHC
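Agonist mode: compounds alone added to overnight-plated D2 PathHunter cells for 90 min at 37 C, with 57 uM final dopamine (EC100) defining full response. Beta-arrestin recruitment detected by chemiluminescent reagent, read after 1 h at ambient temperature.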
D2 antagonist – antagonizes the human D2 dopamine receptor; 2% of 340,000 active; P14416; AID 485344; inhibition, % at 10 µM; HEK293 TREx D2 cells, calcium flux, dopamine EC80; in the data active = inhibition above about 30%; inactive = below that, where a call was filed; also: 0% is about no effect
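Tetracycline-induced HEK293 T-REx cells expressing D2 force-coupled to calcium signalling were dye-loaded, exposed to compound for 180 s, then challenged with an EC80 of dopamine; calcium flux was followed kinetically for a further 180 s.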
D2 PAM-1 – positive allosteric modulators of human D2 dopamine receptor; 0.23% of 360,000 active; P14416; DiscoveRx D2 beta-arrestin cells, luminescence, 90 min; 100% = 57 uM dopamine signal; potentiation, % (test concentration not listed); in the data active = potentiation above about 50%; inconclusive = mostly about 30% to 49%
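PathHunter D2 cells, attached overnight at 37 deg C, received compound in DMSO plus dopamine at EC20 (50 nM final) for 90 min at 37 deg C. Beta-arrestin recruitment was read as luminescence after 1 h with detection reagent at ambient temperature.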
D2 ag-2 – agonists of human D2 dopamine receptor; P14416; activation, % at 2 µM; AID 485358; HEK293 T-REx D2 cells, calcium flux agonist mode; 0.53% of 340,000 active;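 active = activation over 3 SD above normal in the single-dose calcium agonist read, cut at about 30% in these data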; also: 0% is about no effect
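Tetracycline-induced HEK293 T-REx cells with force-coupled D2 receptor, plated overnight at 30 C, loaded with no-wash calcium dye. After a 10 s baseline, compound was pin-added and calcium flux read kinetically for 180 s; calcium rises flagged agonists.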
D2 PAM-2 – positive allosteric modulators of human D2 dopamine receptor. P14416. HEK293 T-REx D2, calcium flux, EC20 dopamine potentiation. potentiation, % at 10 µM. 0.34% of 340,000 active;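 active = potentiation over 3 SD above the plate norm, cut at about 30% in these data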; also: 0% is about no effect
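Cells plated with tetracycline inducer and held overnight at 30 C; calcium dye loaded 30–90 min at room temperature; baseline taken, compound added and read 180 s; EC20 dopamine then added and read 180 s.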
The depositor's hits bear a star; u = inconclusive; x = no result shown. Rows were chosen to be rich in hits. Some 2.4% of all compounds tested hit in one or more screens of this group.

SMILES | D2 ag-1 | D2 antagonist | D2 PAM-1 | D2 ag-2 | D2 PAM-2
Cc1cccc(C(=O)N[C@H](C(=O)NCCc2ccc(Cl)cc2)C(C)C)c1 | -2 | 38* | -2 | -1 | -12
COc1ccc(N(CC(=O)Nc2cccnc2)S(=O)(=O)c2ccccc2)cc1Cl | -1 | 31* | -8 | 0 | -21
Cc1cccc(-c2nc(S(=O)(=O)c3ccccc3)c(N3CCN(c4ccccc4)CC3)o2)c1 | x | x | x | x | -5
CCc1ccc(NC(=O)C2CCCN2S(=O)(=O)c2ccc3c(c2)CCCC(=O)N3)cc1 (centres undefined) | x | x | x | -1 | -7
CCOC(=O)CSc1nc2c(sc(=S)n2-c2ccc(OCC)cc2)c(=O)[nH]1 | 7 | 18 | 6 | -1 | -2
CCc1cccc(CC)c1NC(=O)/C(C#N)=C/c1ccccc1C(F)(F)F | 10 | -2 | 96* | -1 | -20
Cc1ccc(NC(=O)COc2coc(CN3CCN(c4ccccc4)CC3)cc2=O)cc1 | 1 | 9 | -10 | 11 | -6
O=C(c1cc(F)ccc1F)C1CCCN(C(=O)CCc2cnccn2)C1 (centres undefined) | 2 | 38* | -6 | -2 | -4
CCNC(=S)N(CCc1c(C)[nH]c2ccc(OC)cc12)Cc1cccnc1 | 0 | -19 | 5 | -1 | 33*
CCN1CCc2nc(N)oc2CC1 | -1 | -2 | 4 | 0 | 11
COc1ccc(C2CC(=O)c3c(C)nc(N4CCN(C=O)CC4)nc3C2)c(OC)c1 (centres undefined) | x | x | x | 1 | x
Cc1ccc(C(=O)NC2CC3CCCC(C2)N3Cc2ccccc2)cc1 (centres undefined) | -1 | 4 | -34 | 1 | -29
CCN(CC)c1ccc(NS(=O)(=O)c2ccc3c(c2)CCCN3C(C)=O)c(C)c1 | x | x | x | 1 | 14
Cc1c(NC(=O)c2ccc(C(C)(C)C)cc2)cccc1[N+](=O)[O-] | 4 | -9 | 14 | -1 | -6
CCCN1CCC(N(CCc2ccccc2)Cc2ccccc2)CC1 | 5 | 39* | -4 | -1 | -16
Cc1cccc(-c2c3c(=O)n(C)c(=O)n(C)c3cn2-c2cc(N)c(Cl)cc2Cl)c1 | x | x | x | 18 | -10
COc1cc(CNCCSc2nnnn2C)ccc1OCc1ccc(C)cc1 | x | x | x | 1 | 3
COc1ccc(C)cc1NC(=O)Nc1nnc(N2CCCCC2)s1 | x | x | x | 2 | 1
CCOc1ccc(CC(=O)Nc2c(C(=O)c3ccccc3)oc3ccc(OC)cc23)cc1OCC | x | x | x | 1 | -4
CCN(C(=O)COc1ccccc1)c1nnc(-c2cccnc2)s1 | 1 | 41* | -27 | -1 | -7
COC(=O)c1ccccc1NS(=O)(=O)c1ccc(F)cc1 | -4 | 32* | -10 | 0 | 44*
COc1ccc(Cc2nnc(NC(=O)c3cccs3)s2)cc1OC | 1 | -4 | -3 | 1 | 40*
CCNC(=O)COC(=O)C1CCN(S(=O)(=O)c2ccc3c(c2)OCCO3)CC1 | 0 | 6 | 4 | -1 | 9
CN1/C(=C\C(=O)c2cccnc2)C(C)(C)c2ccccc21 | -2 | 32* | -8 | -1 | 3
CCOC(=O)c1nc(Nc2ccccc2CC)c2ccccc2n1 | 0 | 33* | 1 | 0 | -7
SMILES | D2 ag-1 | D2 antagonist | D2 PAM-1 | D2 ag-2 | D2 PAM-2
CC(=O)NC(CC(=O)OCc1ccc([N+](=O)[O-])cc1)c1ccccc1 (centres undefined) | -3 | -4 | -7 | -1 | 37*
COc1ccc(-c2c(-c3cc(OC)cc(OC)c3)n(C)c3ccc(-c4cnc(N)nc4)cc23)cc1 | -4 | x | -4 | x | x
COC(=O)c1ccc(NC(=O)CCc2c(C)nn(-c3ccc(N4CCOCC4)nn3)c2C)cc1 | x | x | x | 1 | -5
O=C(N/N=C/c1cc(Br)c(Br)o1)c1cc2ccccc2o1 | 6 | 33* | -37 | 0 | -24
Cc1ccc(CN2CCN(Cc3ccc(-n4cccn4)cc3)CC2CCO)cc1 (centres undefined) | 1 | -15 | -14 | -1 | -18
CCOc1cccc(C(=O)N(Cc2ccc(C)o2)C2CCS(=O)(=O)C2)c1 (centres undefined) | x | x | x | 0 | 5
CCc1ccc(-n2nnc(-c3nc(-c4ccc(C)cc4)no3)c2N)cc1 | x | x | x | 0 | -4
Cc1cccc(N2CCn3c2nc2c3c(=O)n(C/C=C/c3ccccc3)c(=O)n2C)c1 | x | x | x | 0 | 0
Cc1cccc(OCc2ccc(-c3nc(C#N)c(NCc4cccnc4)o3)o2)c1 | x | x | x | x | -11
CCCc1ccc(OCc2ccc(C(=O)Nc3ccccc3C(=O)OC)o2)cc1 | x | x | x | 0 | 9
Cc1ccc2c(c1)N(CC(=O)NCCc1c[nH]c3ccccc13)C(=O)CO2 | -1 | 12 | -2 | 1 | 60*
O=[N+]([O-])c1ccccc1NC1CCN(Cc2ccccc2)CC1 | -5 | 39* | -19 | -1 | -25
CCCn1c(SCC(=O)N2c3ccccc3CC2C)nnc1-c1ccco1 (centres undefined) | -1 | -21 | -6 | 1 | 43*
COCC(=O)N(Cc1cc2ccc(C)c(C)c2n2nnnc12)C1CCCC1 | 1 | 8 | -3 | 0 | 37*
CCn1c(=O)cc(SCC(=O)NCCCN2CCN(c3ccc(F)cc3)CC2)c2ccccc21 | 5 | 66* | -15 | 27 | -26
Cc1sc2ncnc(N3CCC(C(=O)NNC(=O)COc4ccc(Cl)cc4)CC3)c2c1C | 7 | x | 7 | x | x
CCc1ccccc1NC(=O)c1ncoc1-c1ccco1 | x | x | x | 1 | 1
COc1ccccc1NC(=O)NCC1(N(C)C)CCCCC1 | -4 | 59* | -16 | 0 | -17
COc1cccc(C(c2sc3nc(-c4ccco4)nn3c2O)N2CCOCC2)c1 (centres undefined) | x | x | x | 0 | -1
COc1ccc2c(c1)C(C)CC(C)(C)N2C(=O)Nc1ccccc1 (centres undefined) | 1 | 54* | -2 | 1 | -3
O=C(COc1ccc(S(=O)(=O)N2CCCCC2)cc1)N1CCCC1 | -2 | 31* | -2 | 0 | -9
COc1ccc(NC(=O)CSc2ncc3c(n2)-c2cc(Cl)ccc2N(Cc2ccccc2F)S3(=O)=O)cc1 | x | x | x | 0 | -5
Cc1cc(C)c(NC(=O)C2CCCN(S(=O)(=O)c3c(C)noc3C)C2)c(C)c1 (centres undefined) | x | x | x | -1 | 30
O=C(O)c1cnn(-c2nc(-c3cccc([N+](=O)[O-])c3)cs2)c1C(F)(F)F | -1 | 31* | 0 | 1 | -5
O=S(=O)(c1ccc(Br)cc1)c1nc(-c2ccco2)oc1SCc1ccccc1Cl | x | x | x | 0 | 6
CNc1nc(C)nc(-n2nc(C)cc2C)n1 | -5 | 35* | -3 | 0 | -4
COc1ccc(OCC(O)CN2C(=O)NC(C)(C)C2=O)cc1 (centres undefined) | -1 | 31* | -3 | 0 | -8
